Pol kappa inh-1 = blocks human DNA polymerase kappa activity | purified Pol kappa, fluorescent DNA synthesis assay, 10 min | Potency, µM (highest dose often 107 µM), inactives show at the highest dose activity, negative = inhibition, most hits filed as inhibitors | 0.53% of 400,000 active | Q9UBT6 | AID 588579; further: on the % scale 0 is the no-effect control and ±100 the full control effect
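10 nM Pol kappa preincubated 15 min at room temperature with compounds, then reaction started with substrate at 50 nM final. Fluorescence read kinetically at 0 and 10 min; buffer-only wells served as negative control.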
Tb PGK inh = T. brucei PGK inhibition. 0.043% of 380,000 active. PGK/GAPDH coupled, Kinase-Glo luminescence, 60 min. AID 602233. P07378. Potency, µM (highest dose often 57.5 µM), inactives show at the top dose activity change, negative = inhibition, hits mostly inhibitors; further: on the % scale 0 is the no-effect control and ±100 the full control effect; nearly all actives have a fitted effect of over 60% in size
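Recombinant glycosomal PGK reaction used 1,3-bisphosphoglycerate generated in-well by GAPDH (100nM final) in 100mM TEA pH 7.6, 5mM MgCl2, 0.01% Tween-20. After 60 minutes at room temperature, ATP was read by Kinase-Glo Plus luminescence end-point.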
FEN1 inh-1 = blocks human flap endonuclease 1 | P39748 | Recombinant FEN1 flap cleavage, fluorescence, 15 min | Potency, µM (doses to about 114 µM), for inactives: at the highest dose activity change, negative = inhibition, usual class: inhibitors | 0.35% of 390,000 active; further: on the % scale 0 is the no-effect control and ±100 the full control effect; nearly all actives have a fitted effect of over 65% in size
Target sequence (P39748 whole entry, looked up): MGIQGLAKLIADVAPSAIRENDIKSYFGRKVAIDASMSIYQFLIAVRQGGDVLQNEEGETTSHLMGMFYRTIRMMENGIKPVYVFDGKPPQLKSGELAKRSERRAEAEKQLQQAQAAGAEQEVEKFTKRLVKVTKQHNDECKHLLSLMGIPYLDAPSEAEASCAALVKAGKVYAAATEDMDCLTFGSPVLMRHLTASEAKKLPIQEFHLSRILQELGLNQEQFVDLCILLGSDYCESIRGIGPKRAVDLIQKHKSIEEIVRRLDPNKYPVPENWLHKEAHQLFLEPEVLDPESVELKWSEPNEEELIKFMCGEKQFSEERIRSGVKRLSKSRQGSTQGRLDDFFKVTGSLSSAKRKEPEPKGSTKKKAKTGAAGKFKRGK
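Nuclease activity of 10 nM FEN1 was measured after 15 min of room-temperature exposure to titrated compounds, by adding 50 nM flap substrate and reading plates at 0 and 15 min.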
POLB inh = DNA polymerase beta (human) inhibition; Potency, µM (titrated, usually from 114 µM), for the others: at the highest dose activity change, negative = inhibition, usual class: inhibitors; Pol beta primer extension/strand displacement, fluorescence kinetic; AID 485314; 1.3% of 340,000 active; P06746; further: on the % scale 0 is the no-effect control and ±100 the full control effect
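Kinetic readout of DNA synthesis with strand displacement by Pol beta. Compound and 10 nM enzyme sit 15 min at room temperature; 50 nM substrate starts the reaction, read immediately and at 10 min.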
Pol iota inh = blocks human DNA polymerase iota activity. Q9UNA4. Pol iota fluorescent replication assay, 10 min. Potency, µM (highest dose often 115 µM), for the others: at the highest dose activity, negative = inhibition, actives largely listed as inhibitors. 1% of 390,000 active. AID 588590
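Fluorescent replication assay read twice, at 0 min and 10 min after adding 50 nM (final) substrate. Enzyme (10 nM) and compounds were first incubated 15 min at room temperature; enzyme-free buffer wells were negative controls.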
Pol eta inh-1 = DNA polymerase eta (human) inhibition. Q9Y253. recombinant Pol eta, fluorescent DNA replication assay. Potency, µM (titrated, usually from 114 µM), for the others: at the top dose activity change, negative = inhibition, hits mostly inhibitors. 1.2% of 390,000 active. AID 588591; further: on the % scale 0 is the no-effect control and ±100 the full control effect
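Pol eta at 10 nM preincubated with compounds 15 min at room temperature; reaction started with fluorescent substrate (50 nM final) and read kinetically at 0 and 10 min.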
Pol kappa inh-2 = Pol kappa (human) inhibition, cherry-pick confirmation | 76% of 920 active | AID 720501 | Potency, µM, hits mostly inhibitors | purified Pol-kappa, fluorescent strand-displacement substrate | shares compounds with Pol eta inh-1
Pol eta inh-2 = confirmation of human DNA polymerase eta inhibitors; shares compounds with Pol eta inh-1; Pol eta primer extension, TAMRA/BHQ fluorescence, 10 min; Potency, µM, usual class: inhibitors; 64% of 2,600 active
FEN1 inh-2 = confirmation of human FEN1 inhibitors. 79% of 880 active. Potency, µM, hits mostly inhibitors. FEN1 flap cleavage, TAMRA/BHQ2 fluorogenic DNA substrate. shares compounds with FEN1 inh-1; further: nearly all actives have a fitted effect of over 60% in size
* = called active by the depositor; i = inactive; ? = inconclusive; · = no result shown; [ ] = another dose, or the depositor's remark. Hits are enriched below; roughly 2.4% of the tested compounds scored in any of these assays. The call rests on the fitted dose curve; in most records, active means well fitted curve in the direction sought with a large enough effect; inconclusive means small, poorly fitted or top-dose-only effect, or another doubt; inactive means no such curve, though single readings can be large; an effect the other way counts as inactive or inconclusive. Potency means the concentration at half of the fitted maximal effect.

SMILES	Pol kappa inh-1	Tb PGK inh	FEN1 inh-1	POLB inh	Pol iota inh	Pol eta inh-1	Pol eta inh-2	others
COc1cccc2cc(C(=O)C3=C(O)C(=O)N(CCN4CCOCC4)C3c3ccc(Cl)cc3)oc12 (stereo unspecified)	1%	-4%	8%	39%	41%	?	·
COC(=O)C1=C(O)/C(=C\c2ccc(CNS(=O)(=O)c3ccc(Cl)cc3)o2)N=C1C	79µM*	-1%	-10%	25µM*	?	?	?
Cc1ccc(C)c(NC(=O)c2ccc(CN3CC(=O)N4CCCCC4C3=O)cc2)c1 (stereo unspecified)	-3%	-10%	-5%	-5%	-2%	-13%	·
CC(=O)NS(=O)(=O)c1ccc(NC(=O)/C=C/c2ccc(C)o2)cc1	?	-22%	-6%	-16%	?	22µM*	43*
CN1CCN(c2ncnc3ccc(-c4ccc5c(c4)OCO5)cc23)CC1	-6%[60.1 µM]	·	·	·	·	·	·
COc1ccc(-c2cc(=O)c3c(O)cc(OC4OC(COC5OC(C)C(O)C(O)C5O)C(O)C(O)C4O)cc3o2)cc1O (stereo unspecified)	?	4%	50µM*	·	?	22µM*	30*	Pol kappa inh-2=12*;FEN1 inh-2=?
COC(=O)CCCC1=CC2=CC(=O)C(C)(OC(=O)c3cccs3)C(=O)C2=CN1c1ccc(OC)cc1 (stereo unspecified)	-23%	1%	-9%	0%	61%	-10%	·
Fc1ccc(COc2cccc3cccnc23)cc1	4%	-6%	-5%	15%	82%	-7%	·
Cc1cc(=O)c2c(C)ccc(C)c2[nH]1	-14%	-10%	-1%	3%	12%	-18%	·
CC(/C=C/c1ccco1)=N/NC(=O)Cc1cccs1	?	-4%	-13%	22µM*	32µM*	18µM*	?
CCn1c(=O)c(C(=O)Nc2ccc(C(C)=O)cc2)nc2ccccc21	-24%	-3%	10%	-3%	45%	-28%	·
CCN(CC)S(=O)(=O)c1ccc(/C=C/C(=O)OCC(=O)NCc2ccco2)cc1	?	-17%	-5%	·	35µM*	16µM*	?	Pol kappa inh-2=42*
CN(C1CCCCC1)S(=O)(=O)c1cc2c3c(c1)CCN3C(=O)CC2	2%	i	-3%	·	-29%	-19%	·
CC(=C/C(=O)O)/C=C/c1ccco1	?	1%	-15%	?	89µM*	?	?
CC(SCc1cc(=O)n2c([nH]c3ccccc32)c1C#N)C(=O)O (stereo unspecified)	?	-9%	-35%	-30%	?	?	?
Cc1cccc(NC(=O)CCc2nnc3ccc(NCc4ccco4)nn23)n1	1%	-8%	-1%	?	36%	25µM*	76*
COc1cc(/C=C2\SC(=S)N(NS(=O)(=O)c3ccc(C)cc3)C2=O)ccc1O	?	-14%	-26%	40µM*	40µM*	?	·	Pol kappa inh-2=?;FEN1 inh-2=67*
O=C(Nc1nc2ccccc2c2nc3ccccc3n12)c1ccc(F)cc1	·	·	·	39%	·	·	·
O=C(O)CC(C(=O)O)N1C(=O)/C(=C/c2ccc(-c3nc4ccccc4s3)o2)SC1=S (stereo unspecified)	4.5µM*	25µM*	35µM*	10µM*	1µM*	2.8µM*	30*	FEN1 inh-2=60*
CSc1ccc(/C=C2/C(=N)N3N=C(CC(=O)N4CCCC4)SC3=NC2=O)cc1	?	0%	-11%	7%	79µM*	40µM*	?
O=Cc1ccc(-c2ccccc2OC(F)(F)F)o1	-13%	3%	-3%	14%	0%	-16%	·
Cc1ccc2c(C)c(C(=O)N(Cc3ccc(N(C)C)cc3)Cc3ccco3)oc2c1C	-14%	·	9%	10%	-17%	·	·
O=C(Nc1cccc2cccnc12)OCc1ccccc1	-28%	·	-17%	·	63%	·	·
COC(=O)c1cc(NC(=O)c2ccc3c(c2)NC(=O)c2ccccc2S3)cc(C(=O)OC)c1	-32%	-3%	2%	6.3µM*	?	50µM*	?	Pol kappa inh-2=9.5*
CN1CCN(c2oc(-c3ccc(OCc4ccc(Cl)cc4)cc3)nc2C#N)CC1	-11%	·	-11%	·	38%	·	·
SMILES	Pol kappa inh-1	Tb PGK inh	FEN1 inh-1	POLB inh	Pol iota inh	Pol eta inh-1	Pol eta inh-2	others
COc1ccc([C@]23Cc4cc(OC)c(OC)cc4C(O2)C2=C(CC4(CCCCC4)OC2=O)O3)cc1	·	·	·	19%[22.9 µM]	·	·	·
Cc1ccc(C)c(NC(=O)Cn2cnc3c(oc4ccccc43)c2=O)c1	-3%	-1%	-3%	35%	29%	?	·	Pol kappa inh-2=67*
CC(=O)Nc1ccc(NC(=O)COC(=O)c2ccccc2OCc2cccc(Br)c2)cc1	-6%	·	0%	·	-4%	·	·
CNc1ccc2c3c(cccc13)C(=O)N(C)C2=O	-1%	-10%	?	-25%	?	-31%	·	FEN1 inh-2=?
O=C(Nc1ccc2nc3n(c(=O)c2c1)CCCCC3)c1c(F)ccc([N+](=O)[O-])c1F	8%	-7%	-18%	15%	?	16µM*	48*
CCn1cc(C(=O)O)c(=O)c2cc(F)c(N/N=C/c3ccccc3[N+](=O)[O-])cc21	-4%	1%	-20%	?	13%	5.6µM*	43*	FEN1 inh-2=7.6*
CCN=c1scc(C)n1/N=C/c1ccc(O)c(O)c1O	22µM*	-10%	?	10µM*	8.9µM*	6.3µM*	67*	FEN1 inh-2=?
O=C(O)CCCN1C(=O)/C(=C\C(Cl)=C\c2ccccc2)SC1=S	?	-23%	?	?	?	10µM*	24*	Pol kappa inh-2=38*
Cc1ccc(-n2c(O)c(C=Nc3ccccc3-c3n[nH]c(=S)[nH]c3=O)c3ccccc3c2=O)cc1C	?	-8%	50µM*	?	?	32µM*	?	FEN1 inh-2=67*

Bioassay records: PubChem BioAssay, National Center for Advancing Translational Sciences (NCATS)
